NPSR antagonist: antagonists of human neuropeptide S receptor cAMP signaling; AID 1461; CHO-NPSR cells, cAMP TR-FRET, antagonist mode; Potency, µM (titrated, usually from 38.3 µM), usual class: inhibitors; hit rate 1% among 220,000; Q6W5P4; further: nearly all actives have a fitted effect of over 50% in size
Target sequence (Q6W5P4 whole entry, looked up): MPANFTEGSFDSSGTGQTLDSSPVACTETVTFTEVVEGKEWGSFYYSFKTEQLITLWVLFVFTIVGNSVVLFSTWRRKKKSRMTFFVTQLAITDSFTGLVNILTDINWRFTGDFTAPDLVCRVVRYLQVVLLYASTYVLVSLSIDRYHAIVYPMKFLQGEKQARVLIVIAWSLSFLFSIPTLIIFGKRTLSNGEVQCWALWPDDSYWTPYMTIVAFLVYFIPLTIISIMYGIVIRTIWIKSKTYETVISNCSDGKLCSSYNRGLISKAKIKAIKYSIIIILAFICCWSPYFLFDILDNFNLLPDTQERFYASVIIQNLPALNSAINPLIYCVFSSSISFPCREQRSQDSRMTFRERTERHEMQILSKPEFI
FBPA coupling cs: counter-screen for Giardia aldolase inhibitors: coupling enzyme system | coupling enzyme system counterscreen, AmpLite Red fluorescence | activity change, negative = inhibition, % at 58.2 µM, hits read low | hit rate 0.67% among 290,000 | AID 2472; in the data active means activity change below about -30%
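Activity here indicates interference with the coupling reaction, not aldolase inhibition. Compounds at 57.5 uM final met coupling enzymes for 10 min at RT; substrate and AmpLite Red detection followed, with a 525/598 nm fluorescence read after 20 min.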
TSHR antag: human thyrotropin receptor antagonism; hit rate 0.2% among 330,000; P16473; activity change, negative = inhibition, % at 11.5 µM; TSHR-expressing cells, TSH-stimulated cAMP HTRF, 2 h; stronger effect = lower value; AID 504810;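 active means activity change below a set negative limit, meaning inhibition stronger than a set level, cut at about -70% in these data; inconclusive means activity change between two set negative limits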
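Competitive HTRF cAMP read-out (cryptate anti-cAMP antibody, cAMP-d2; 30 min, room temperature) in freshly harvested TSHR cells. Compounds added before TSH at EC80 (4nM final), followed by 2 hours' incubation at 37 deg C.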
TCR act: activators of T cell receptors; 330,000 tested, under 10 active; AID 504894; primary human leukocytes, anti-CD3, IL-2 HTRF, 48 h; Potency, µM (titrated, usually from 9.22 µM), most hits filed as activators
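Primary human leukocytes receive a-CD3 beads and test compound and are incubated 48 hr. Secreted IL-2 is then assayed by HTRF, measuring 665nm acceptor emission after 320nm excitation of the europium donor.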
TR SRC2 fluor cs: alters Texas Red total fluorescence, flagging assay interference. hit rate 0.29% among 280,000. AID 1479. Potency, µM (titrated, usually from 106 µM). TRb/SRC2 Texas Red total fluorescence interference; active means well fitted curve in either direction with a large enough effect; inconclusive means small, poorly fitted or top-dose-only effect
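Human TRβ ligand-binding domain (0.6 uM) and Texas Red SRC2 peptide (20 nM) in Tris buffer with 1 uM T3 and 5% DMSO were incubated with pinned compound for 5 hr at ambient temperature. Total fluorescence was computed as S + 2P (555/632 nm).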
TRb-SRC2 inh: inhibitors of human thyroid hormone receptor beta-SRC2 interaction. AID 1469. hit rate 0.065% among 280,000. P10828. Potency, µM (highest dose often 106 µM), actives largely listed as inhibitors. TRbeta-SRC2 peptide binding, fluorescence polarization; receptor liganded with 1 µM T3; further: nearly all actives have a fitted effect of over 50% in size
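Compounds were added to 0.6 uM TRb ligand-binding domain and 20 nM Texas Red-labeled SRC2 peptide in Tris buffer containing 1 uM T3, incubated 5 hr at ambient temperature, then read by fluorescence polarization.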
A number is an active result; – = inactive; ? = inconclusive; · = not tested or not shown; [ ] = dose if it differs, or a comment. Sampled rows, rich in hits. Any-hit rate of the full collection: about 1%. Unless noted, the call rests on the fitted dose curve; in most records, active means well fitted curve in the direction sought with a large enough effect; inconclusive means small, poorly fitted or top-dose-only effect, or another doubt; inactive means no such curve, though single readings can be large; an effect the other way counts as inactive or inconclusive.

SMILES | NPSR antagonist | FBPA coupling cs | TSHR antag | TCR act | TR SRC2 fluor cs | TRb-SRC2 inh
O=C(Nc1ccc2nc(-c3ccco3)c(-c3ccco3)nc2c1)NC1CC1 | – | -37 | – | – | 35µM[quencher] | –
COc1ccc(NC(=O)CCNS(=O)(=O)c2ccc3c(c2)CC(C)N3C(C)=O)cc1 (configuration not stated) | · | – | -91.9 | – | · | ·
CCOc1ccc(NC(=O)OC(C)C)cc1OCC | · | · | · | · | – | –
O=C(CCC1N=C2c3ccccc3N=C(SCc3ccccc3F)N2C1=O)NCc1ccccc1 (configuration not stated) | · | · | · | · | – | –
COc1ccc(-c2cc(C3CCN(c4cc(Cl)nc(N)n4)CC3)[nH]n2)cc1 | – | – | – | – | – | –
CC1=C(CO)C(=O)OC([C@@H](C)C2CC[C@H]3C4C[C@H]5O[C@]56[C@@H](O)C=CC(=O)[C@]6(C)C4CC[C@]23C)C1 (some centres not stated) | 5µM | – | – | – | – | –
CCOc1ccc(NC(=S)Nc2ccc3nsnc3c2)cc1 | 10µM | – | – | – | – | –
Cc1ccc(-c2nc(CS(=O)(=O)CC(=O)Nc3ccc(Br)cc3F)c(C)o2)cc1 | · | · | · | · | – | –
COc1cc(S(=O)(=O)n2cnc(C)c2)ccc1Br | – | – | – | – | – | –
CN(C)S(=O)(=O)c1cccc(NC(=S)Nc2cccc3cnccc23)c1 | – | -53 | – | – | – | –
COc1ccc(C(CC(=O)N2CCOCC2)c2c(OC)cc(OC)c3c(-c4ccccc4)cc(=O)oc23)cc1 (configuration not stated) | – | – | -82.0 | – | – | –
O=C(N/N=C/c1cccc(F)c1)c1cc(-c2ccco2)nc2ccccc12 | – | – | – | – | 32µM[quencher] | –
Cc1cccc(N(C)C(=O)C(Cc2ccccc2)NS(=O)(=O)c2cccc3nsnc23)c1 (configuration not stated) | · | · | · | · | – | –
Fc1ccc(Br)cc1 | · | · | · | · | – | –
Cc1ccc(C)c(NC(=O)Cn2nnc(C(=O)NCCc3ccccc3)c2N)c1 | · | · | · | · | – | –
O=S(=O)(Nc1cccc(-c2ccc(N3CCCCCC3)nn2)c1)c1cccc(F)c1 | · | – | – | – | – | –
O=C1/C(=C\c2cccs2)CCC/C1=C/c1cccs1 | · | · | · | · | – | –
CCN(C(=O)CN1CCN(c2ccc(O)cc2)CC1)c1c(N)n(Cc2ccccc2)c(=O)[nH]c1=O | – | -39.2 | – | – | – | –
Cc1nc2nc(NCc3ccc(Cl)cc3)[nH]n2c(=O)c1Cc1ccccc1 | · | · | · | · | – | –
CC(C)CN(C(=O)CN1CCN(c2ccc(O)cc2)CC1)c1c(N)n(CC(C)C)c(=O)[nH]c1=O | – | -32.0 | – | – | – | –
COC(=O)/C=C/c1cc(O)ccc1O | · | · | · | · | – | –
COC(=O)c1scc(C#N)c1N/N=C(\C#N)S(=O)(=O)c1ccc(Cl)cc1 | 10µM | – | – | – | – | –
CCOc1ccccc1CNC(=O)c1ccc(N2Cc3ccccc3Oc3ncccc32)s1 | · | · | · | · | – | –
O=C(N/N=C/c1ccc([N+](=O)[O-])o1)c1ccc(O)cc1 | 13µM | – | – | – | – | –
CCOc1ccc(-c2csc(/C(C#N)=C\c3ccc(O)c([N+](=O)[O-])c3)n2)cc1 | – | – | -83 | – | – | –
SMILES | NPSR antagonist | FBPA coupling cs | TSHR antag | TCR act | TR SRC2 fluor cs | TRb-SRC2 inh
O=C(O)/C=C/c1ccc(/C=C/C(=O)O)cc1 | · | · | · | · | – | –
OCCN1CCN(C(c2cccs2)c2ccc3cccnc3c2O)CC1 (configuration not stated) | 10µM | – | – | · | – | –
O=c1c2cc3c(cc2n(Cc2ccc(F)cc2)c(=O)n1Cc1nc(-c2ccccc2)no1)OCO3 | · | · | · | · | – | –
Cc1c(Cl)cccc1NC(=O)C1CCN(c2ncnc3c2nc2n3CCCCC2)CC1 | · | · | · | · | 20µM[quencher] | –
Cc1nnc(N2CCN(c3ccccc3F)CC2)c2c1nnn2Cc1ccccc1Cl | · | · | · | · | – | –
Oc1ccc(COC2CCCC2)c2cccnc12 | · | · | – | · | · | ·

From PubChem
